Screening data: PubChem, National Center for Advancing Translational Sciences (NCATS)
CHX counter: counter-screen hit for Shiga toxin inhibitors, cycloheximide | AID 2314 | cell reporter, cycloheximide protein synthesis inhibition counterscreen | max response, % | actives 12% (n = 300,000); in the data active = max response mostly above about 13%, no sharp cut-off; inactive = mostly below about 14%; also: read at 38.3 µM for the half of the compounds with a filed dose; 0% is about no effect
Lassa entry inh: inhibitors of Lassa virus binding or cell entry | Lassa virus pseudotype entry inhibition, cell reporter | Potency, µM (top dose mostly 37.9 µM), for the others: top-dose activity change, negative = inhibition, most hits filed as inhibitors | actives 1.2% (n = 300,000) | AID 540256; calls by dose curve; tested in HEK293 cells; also: potency is read from the fitted curve at half-maximal effect; % is scaled to controls: 0 for no effect and ±100 for the full control effect; nearly all actives have a fitted effect of over 50% in size
Pf growth 48h: P. falciparum growth inhibition at 48 hours (one generation). P. falciparum luciferase growth in erythrocytes, 48 h. Potency, µM (titrated, usually from 28.7 µM), for the others: at the top dose activity change, negative = inhibition, most hits filed as inhibitors. actives 5.9% (n = 310,000). AID 504832; also: potency is read from the fitted curve at half-maximal effect; % is scaled to controls: 0 for no effect and ±100 for the full control effect
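Luminescence readout; reporter = integrated firefly luciferase in P. falciparum. RBC culture at 2% hematocrit, 0.1% parasitemia final, 37 C/5% CO2; decreased signal taken as growth inhibition.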
Shiga toxin inh: blocks Shiga toxin action in Vero cells. actives 9.2% (n = 290,000). Vero cells, Shiga toxin protein synthesis inhibition reporter. inhibition, % at 38.7 µM; in the data active = inhibition mostly above about 28%, no sharp cut-off; inactive = mostly below about 43%; also: 0% is about no effect
Pf growth 96h: P. falciparum growth inhibition at 96 hours; P. falciparum luciferase reporter growth, 96 h; Potency, µM (series often up to 28.7 µM), for the others: top-dose activity change, negative = inhibition, most hits filed as inhibitors; actives 6.9% (n = 320,000); AID 504834; also: potency is read from the fitted curve at half-maximal effect; % is scaled to controls: 0 for no effect and ±100 for the full control effect
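96 h incubation, 37 C, 5% CO2, of luciferase-reporter P. falciparum-infected RBCs (2% hematocrit, 0.05% parasitemia final) with test compounds; endpoint luminescence.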
MARV entry inh: inhibitors of Marburg virus binding or cell entry; Potency, µM (top dose mostly 37.8 µM), without a hit: top-dose activity change, negative = inhibition, hits mostly inhibitors; actives 1.8% (n = 300,000); AID 540276; Marburg virus pseudotyped entry inhibition, cell reporter; calls by dose curve; tested in HEK293 cells; also: potency is read from the fitted curve at half-maximal effect; % is scaled to controls: 0 for no effect and ±100 for the full control effect
The depositor's hits bear a star; ? = inconclusive; . = no result given; + = active, no number; [ ] = remark or other dose. Rows were chosen to be rich in hits. Some 19% of all compounds tested hit in one or more screens of this group. Unless noted, calls follow the shape of the dose curve; as a rule, active = well fitted inhibition curve with a large enough effect; inconclusive = small, poorly fitted or top-dose-only effect, or another doubt; inactive = no such curve, though single readings can be large or run the other way.

SMILES	CHX counter	Lassa entry inh	Pf growth 48h	Shiga toxin inh	Pf growth 96h	MARV entry inh
O=C(/C=C/c1ccc([N+](=O)[O-])cc1)NCCc1ccccc1	9.2	.	6.6%	17.8	-46.2%	.
CN(C)CCCN1C(=O)c2cccc3c([N+](=O)[O-])ccc(c23)C1=O	-11.6	?	-3.7%	-26.2	-17.1%	1.84µM*
Cc1ccc2oc(C(=O)Nc3sc4c(c3C(=O)NCc3cccnc3)CCCC4)cc(=O)c2c1	.	11.3%[46.1 µM]	.	.	.	-14.6%[46.1 µM]
COc1ccc(Br)cc1[C@H]1[C@@H]2C=CCC[C@@]2(C)C(=O)N1Cc1ccccc1	-3.5	.	?	0.2	11.7µM*	.
CCOc1ccc(OCc2ccc(C(=O)NN=Cc3ccc[nH]3)cc2)cc1	.	?	.	.	.	0.282µM*
CC(=O)Nc1cccc(C)c1	.	.	30.5%	.	?	.
Cc1cccc(-c2nc(CS(=O)CC(=O)NC3CCCC(C)C3C)c(C)o2)c1 (centres undefined)	4.6	.	40.5%	11.9	51.3%	.
CCOc1cccc(OCCOCCN(C)C)c1	12.1	11.4%	-0.8%	51.8*	12.4%	18.0%
COc1ccc(N/C(N)=N/c2nc(C)c(Cc3ccccc3)c(=O)[nH]2)cc1	-1.7	.	1.9%	5.9	0.0%	.
Cn1ncc2c(NNC(=O)Cc3ccccc3)ncnc21	-3.8	17.6%	-0.1%	-5.5	20.0%	-12.7%
COc1cc(OC)c(C(=O)Nc2cccnc2)cc1OC	-2.4	0.3%	14.8%	19.0	?	2.3%
O=C(/C(C=Nc1ccc(F)cc1)=C(/O)c1ccco1)C(F)(F)F	59.6*	?	292.9%	62.0*	254.6%	?
COc1ccc(-c2ccc(SCC(=O)NC3CCCCC3)nn2)cc1OC	36.6*	.	46.1%	64.7*	27.8%	-5.8%[46.1 µM]
CCCc1cc(NCCCO)n2c(nc3ccccc32)c1C#N	1.2	?	?	-3.3	3.29µM*	-19.1%[46.1 µM]
COc1cccc(-c2nnc3sc(-c4ccccn4)nn23)c1	2.5	10.0%	-18.4%	25.7	?	?
Cc1ccc2[nH]cc(CCNC(=O)c3cccs3)c2c1	21.0	6.9%	-23.8%	22.0	-3.0%	1.8%
Cc1ccc(C)c(NC(=O)CCc2ccc(C)o2)c1	-3.3	.	6.0%	-10.9	?	.
O=C(/C=C/c1ccc(OCCCF)cc1)Nc1ccnc(-c2cccnc2)n1	7.2	-6.4%[46.1 µM]	10.4µM*	-5.9	?	?
Cn1c(Cn2cnc([N+](=O)[O-])n2)nnc1SCC(=O)Nc1ccccc1	-3.0	13.8%	14.1%	-32.8	2.94µM*	-1.4%
CCOC(=O)c1oc2nc3c(cc2c1N)CCCC3	50.3*	?	202.8%	77.0*	11.7µM*	?
Cn1cc(CC(=O)NCc2ccc(F)cc2)c2ccccc21	12.2*	0.7%	-1.9%	5.9	8.6%	11.1%
COc1cc(Cl)c(C)cc1NC(=O)Cn1ncc2c1-c1cc(C)ccc1OC2	.	.	.	.	.	12.1%[46.1 µM]
O=c1cc(-c2ccccc2Cl)oc2c(NS(=O)(=O)c3cc(Cl)cc(Cl)c3O)ccc(O)c12	21.5	-4.5%	-3.7%	4.9	?	-2.0%
Cc1ccc(S(=O)(=O)Nc2ccc3ccccc3c2[N+](=O)[O-])cc1	.	10.4%[46.1 µM]	.	.	.	1.8%[46.1 µM]
CCOc1ccccc1NC(=O)CN(c1ccc(C)cc1)S(=O)(=O)c1c(C)noc1C	2.9	?	4.15µM*	10.4	91.3%	?
SMILES	CHX counter	Lassa entry inh	Pf growth 48h	Shiga toxin inh	Pf growth 96h	MARV entry inh
Cc1cccc(NC(=O)c2ccc([N+](=O)[O-])o2)c1C	-4.0	?	15.0%	-14.0	-11.5%	?
COCCNC(=O)c1ccccc1NC(=O)CSc1ccc(C)cc1	-2.8	21.8%[46.1 µM]	-10.8%	1.6	-80.6%	-27.2%[46.1 µM]
O=S(=O)(c1ccc(Cl)c(Cl)c1)c1snnc1-c1ccccc1	12.6	7.08µM*	?	-24.9	.	5.01µM*
CC(C)(C)C(=O)N1CCC(O)(CS(=O)(=O)Cc2ccc(Cl)cc2)CC1	1.6	-12.9%	22.8%	-11.9	7.2%	-4.1%
CCC(Oc1ccccc1)C(=O)N1CCN(c2ccccn2)CC1 (centres undefined)	-2.9	3.2%	-14.2%	16.3	-0.5%	-4.4%
COc1ccccc1Oc1ccc(S(=O)(=O)N2CCCCC2)cc1NC(=O)CCNC(C)=O	8.5	0.3%	11.7µM*	18.7	5.86µM*	16.5%
Cc1ccc(-c2nc(NC(=O)c3nn(C)cc3[N+](=O)[O-])sc2C)cc1	-4.6	.	9.1%	-15.3	.	-0.8%
CCc1nc2ccccc2c(NC(=O)CN2CCC(C)CC2)c1C	-5.7	-14.0%	-7.2%	-8.8	7.38µM*	?
COc1cccc(C2(O)C(=O)Nc3ccccc32)c1 (centres undefined)	17.8	1.0%[46.1 µM]	-18.2%	-1.6	25.8%	?
CCOC(=O)c1c(NC(=O)c2cc3nc(-c4ccc(OC)cc4)cc(C(F)(F)F)n3n2)sc(C)c1C	.	-2.2%[46.1 µM]	.	.	.	.
O=C(COC(=O)c1nc(Cl)ccc1Cl)Nc1ncc(Cl)cc1Cl	.	-4.5%[46.1 µM]	30.6%	.	75.9%	9.7%
COc1ccc(C(=O)NC(=O)COC(=O)c2ccc3ncsc3c2)cc1	31.8*	0.9%	23.2%	34.8*	60.3%	13.2%
Cc1cc(CNC(=O)c2ccc3nc(Cc4ccccc4F)oc3c2)nn1C	42.3*	.	14.3%	93.8*	2.08µM*	.
Cc1ccc(O)c(C(=O)/C=C/c2ccc3c(c2)OCCCO3)c1	80.8*	-11.6%	89.0%	154.8*	?	-10.3%
Cc1nc(-c2ccc(NC(=O)c3ccco3)cc2)cs1	11.1*	.	-17.2%	27.5	?	.
CCC1CCCCN1CC(=O)Nc1cc(C)nn1-c1nc(C)cc(C)n1 (centres undefined)	-2.3	?	5.22µM*	-8.1	0.2%	-12.2%
COc1ccc(N2CCN(C(=O)C3CCCN(S(=O)(=O)c4ccc5c(c4)oc(=O)n5C)C3)CC2)cc1 (centres undefined)	13.7	7.8%[46.1 µM]	11.7µM*	-1.3	?	-14.4%[46.1 µM]
COc1ccc(-n2cc(CN3CCCC3)c(-c3cccc(F)c3)n2)cc1	9.4	-20.6%	?	-7.0	248.9%	?
COc1ccccc1OCCn1cc(C(=O)c2ccco2)c2ccccc21	18.3	-20.8%	11.7µM*	35.1	?	?
O=C(O)c1cc(NCc2ccccc2)ccc1N1CCOCC1	-4.1	3.3%	.	-23.6	-3.6%	0.8%
Cc1cc(=O)oc2cc(NC(=S)NNC(=O)c3c(Cl)cnn3C)ccc12	22.9	-3.7%	120.4%	47.9*	?	7.9%
Cc1ccc(OCCn2c(SCCO)nc3c(N)ncnc32)cc1	8.2	.	5.9%	-22.0	46.6%	.
CCCCOc1ccc(C(=O)NCc2ccccn2)cc1	20.9*	11.6%	-0.5%	33.9	.	9.1%
Cc1cc(NC(=O)CCCN2C(=O)c3cccnc3C2=O)no1	-2.9	0.7%	22.0%	-5.7	11.7µM*	12.4%
COc1ccc(NC(=O)CN2CCN(CC(=O)Nc3ccc4c(c3)OCO4)CC2)cc1	-2.6	7.1%	?	13.1	?	5.1%[46.1 µM]
Cc1ccc2nc(-c3ccccc3)cc(C(=O)N3CCN(c4ccccc4O)CC3)c2c1	.	?	10.4µM*	.	?	?
